DT40 TDP1 CPT: growth inhibition of DT40 Tdp1-/-;hTDP1 cells with camptothecin (screen for TDP1 inhibitors); actives 12% (n = 420,000); Potency, µM (doses to about 46.2 µM), inactives show at the highest dose activity change, negative = growth inhibition, usual class: inhibitors; chicken DT40 Tdp1-/-;hTDP1 cells + 20 nM CPT, ATP luminescence, 48 h; AID 686979; note: potency is the fitted concentration of half-maximal effect; nearly all actives have a fitted effect of over 55% in size
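Chicken DT40 Tdp1-/- cells stably complemented with human TDP1 were seeded at 400 cells/well in medium containing 20 nM camptothecin, exposed to pin-transferred compounds, and grown at 37 °C for at least 48 hr. Viability was read as ATP luminescence.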
Six1-Eya2 blk: Six1/Eya2 interaction inhibition; Q15475+O00167; AlphaScreen GST-Six1/His-Eya2 binding, biochemical; hits give low values; activity change, % (test concentration not listed); actives 0.56% (n = 360,000); in the data active = activity change below about -65%; inconclusive = mostly about -30% to -63%
Target sequence (O00167 whole entry, looked up): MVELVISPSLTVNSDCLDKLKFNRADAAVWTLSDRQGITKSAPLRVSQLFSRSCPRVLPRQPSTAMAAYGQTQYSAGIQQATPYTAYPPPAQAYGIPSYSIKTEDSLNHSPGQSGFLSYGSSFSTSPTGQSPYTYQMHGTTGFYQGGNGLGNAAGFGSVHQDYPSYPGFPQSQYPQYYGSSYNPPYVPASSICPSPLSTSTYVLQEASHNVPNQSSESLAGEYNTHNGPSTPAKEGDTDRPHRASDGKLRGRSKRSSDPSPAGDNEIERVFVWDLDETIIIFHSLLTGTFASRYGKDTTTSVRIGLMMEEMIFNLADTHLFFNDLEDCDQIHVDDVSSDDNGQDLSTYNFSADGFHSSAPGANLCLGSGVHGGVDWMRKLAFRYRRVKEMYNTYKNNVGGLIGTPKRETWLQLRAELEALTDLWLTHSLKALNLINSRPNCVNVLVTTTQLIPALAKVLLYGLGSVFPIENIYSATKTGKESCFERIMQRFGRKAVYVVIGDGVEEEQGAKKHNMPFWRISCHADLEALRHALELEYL
Target sequence (Q15475 whole entry, looked up): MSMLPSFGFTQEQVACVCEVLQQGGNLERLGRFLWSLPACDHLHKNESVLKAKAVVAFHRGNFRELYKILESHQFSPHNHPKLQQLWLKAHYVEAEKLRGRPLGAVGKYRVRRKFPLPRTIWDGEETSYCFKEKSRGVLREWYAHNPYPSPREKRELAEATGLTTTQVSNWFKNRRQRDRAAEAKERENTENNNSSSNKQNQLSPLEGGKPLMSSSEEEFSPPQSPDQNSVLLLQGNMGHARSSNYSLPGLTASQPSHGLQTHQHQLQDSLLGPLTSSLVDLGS
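AlphaScreen luminescence read after one hour at 37 °C in darkness. Pin-transferred compounds met GST-Six1 and His-Eya2 protein (5X stock 250 nM/500 nM) plus glutathione donor and Ni-chelate acceptor beads (5X, 50 ug/mL).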
CtBP-E1A blk: blocks the CtBP interaction with E1A. actives 0.49% (n = 340,000). AID 651724. activity change, % (no concentration beside the values). AlphaScreen GST-E1A/His-CtBP binding, 1536-well; hits give low values; in the data active = activity change below about -65%; inconclusive = mostly about -30% to -63%
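AlphaScreen with 125 nM GST-E1A and 125 nM His-CtBP (5X stocks) in Tris pH 8.0, 300 mM NaCl, BSA, Tween 20, TCEP. Compounds preincubated 2 h at 37 deg C, then glutathione donor/nickel acceptor beads added for 1 h at 37 deg C in dark.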
IL-1B inflam inh: blocks inflammasome-driven IL-1 beta release | actives 4.7% (n = 360,000) | THP-1 LPS/ATP IL-1B secretion, AlphaLISA, 16 h; hits give low values | activity change, % at 57.5 µM; in the data active = activity change below about -50%; inconclusive = mostly about -30% to -49%
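Secreted IL-1B measured by AlphaLISA bead assay after 16 h compound exposure of THP-1 cells; compounds (final up to 57.5 uM) added 1 h before LPS (250 ng/mL) and ATP (1.25 mM) stimulation; lower signal means less secretion.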
DT40 TDP1 no CPT: qHTS for Inhibitors of human tyrosyl-DNA phosphodiesterase 1 (TDP1): qHTS in cells in absence of CPT; DT40 Tdp1-/- hTDP1 cells, no CPT, ATP luminescence, 48 h; Potency, µM (highest dose often 46.2 µM), for the others: at the highest dose activity change, negative = growth inhibition, usual class: inhibitors; actives 15% (n = 420,000); AID 686978, 2013; note: potency is the fitted concentration of half-maximal effect; nearly all actives have a fitted effect of over 55% in size
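Growth of hTDP1-complemented DT40 Tdp1-knockout cells is measured by ATP luminescence after at least 48 hr compound exposure at 37 °C, with DMSO substituting for the 20 nM CPT used in the parallel screen.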
TDP1 inh: TDP1 (human) enzyme inhibition; Potency, µM (highest dose often 130 µM), inactives show at the top dose activity change, negative = inhibition, actives largely listed as inhibitors; recombinant TDP1, AlphaScreen DNA substrate cleavage; actives 0.28% (n = 350,000); Q9NUW8; note: potency is the fitted concentration of half-maximal effect; nearly all actives have a fitted effect of over 40% in size
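AlphaScreen read-out: signal falls as enzyme removes the 3' tyrosine-FITC from a 5'-biotinylated DNA oligo (15 nM, 5 min, RT). Enzyme was E. coli-made recombinant Tdp1 at 1 nM, exposed to compound for 15 min beforehand; beads 10 ug/ml, 10 min.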
Numbers without * were called inactive; ? = inconclusive; . = no result shown; [ ] = dose if it differs, or a comment. Shown are actives, neighbours in structure and some others; about 18% of the full set was active somewhere. Unless noted, calls come from the whole dose curve; as a rule, active = well fitted curve in the direction sought with a large enough effect; inconclusive = small, poorly fitted or top-dose-only effect, or another doubt; inactive = no such curve, though single readings can be large; an effect the other way counts as inactive or inconclusive. % is set by controls: 0 for no effect and ±100 for the full control effect.

SMILES | DT40 TDP1 CPT | Six1-Eya2 blk | CtBP-E1A blk | IL-1B inflam inh | DT40 TDP1 no CPT | TDP1 inh
O=C(C1CC1)N(CCN(Cc1ccccc1)C(=O)C1CC1)Cc1ccccc1 | 16µM* | 1 | -3 | -20 | 13µM* | 2%
O=C(O)[C@@H]1C[C@@H](C(=O)O)N1 | -16% | . | . | . | -13% | 6%
NC(=O)c1cccc2c1-c1ccccc1/C2=N/NC(N)=S | 15% | -27 | . | -5 | ? | .
COc1ccc(C2C3C=CCC(c4cccc(-c5ccc(C)cc5)c4)C3C(=O)N2Cc2ccccc2)cc1Cl (stereo not given) | 23µM* | -12 | . | 8 | 13µM* | 3%
O=C1c2[nH]nc(-c3ccccc3O)c2C(c2ccccc2F)N1Cc1ccco1 (stereo not given) | ? | -19 | -9 | 75 | ? | 7%
COc1cc(C=C2CCC/C(=C\c3ccc(O)c(OC)c3)C2=O)ccc1O | 3.3µM* | . | . | . | 7.5µM* | .
C=CCC1(CC=C)CCCN1C(=O)C1CCC(=O)N(CCc2ccccc2)C1 (stereo not given) | 9.2µM* | 9 | 5 | -16 | 5.8µM* | 4%
Cc1cc(C(=O)C(C)Sc2cccc[n+]2[O-])c(C)n1-c1ccc(Cl)cc1 (stereo not given) | 2.9µM* | -21 | 8 | -101* | 2.9µM* | 5%
Cc1ccccc1CS(=O)(=O)c1nnc([C@H](CC(C)C)NC(=O)OC(C)(C)C)o1 | 2.2µM* | -9 | -2 | -67* | 2.8µM* | 1%
Cc1cc(Nc2cccc(O)c2)c2ccccc2n1 | . | . | . | . | . | -1%
Cc1ccc2nc(-c3ccsc3)c(Nc3ccccc3C)n2c1 | 6.5µM* | . | . | . | 7.3µM* | 8%
c1ccc2[nH]c(CSc3nc4ccccc4o3)nc2c1 | ? | 0 | 5 | -12 | ? | -6%
COc1ccc(CN(C)S(=O)(=O)c2nnc(NC(=O)c3ccccc3OC)s2)cc1OC | ? | 8 | -19 | 9 | ? | 2%
COC(=O)COc1ccc(S(=O)(=O)NCc2ccc3c(c2)OCO3)cc1 | 5% | 0 | 10 | 23 | 0% | .
COc1cc(CNC(=O)c2cnn(-c3ncc4c(n3)-c3ccccc3CC4)c2C)cc(OC)c1OC | -2%[9.04 µM] | . | . | . | -17% | .
CC(=O)N(c1ccccc1)c1ccccc1[N+](=O)[O-] | ? | 1 | 3 | 25 | 26µM* | .
N#C/C(=C/c1cccs1)c1nc2ccccc2[nH]1 | ? | -10 | 2 | 9 | ? | ?
Cc1cc(C)c2c(N)c(C(=O)N/N=C/c3ccccc3)sc2n1 | -15% | -1 | . | -19 | ? | .
Cc1ccc(NC(=O)c2c(Nc3ccccc3C)sc(C(=O)c3ccccc3)c2N)cc1 | ? | . | . | . | 5.8µM* | 9%
OCc1cc([C@@H](O)CNCCCCCCOCCCCc2ccccc2)ccc1O | 9.4µM* | . | . | . | 11µM* | 8%[56.1 µM]
c1ccc(C2CC(c3ccccc3)n3c(nc4ccccc43)N2)cc1 (stereo not given) | 16µM* | 5 | 9 | 60 | 15µM* | 4%
O=C(Nc1nc2ccccc2[nH]1)c1cccc(Br)c1 | ? | -7 | -1 | 9 | ? | 11%
COc1ccc(CCNC(=O)c2ccccc2NC(=O)C2=C(C)OCCS2)c(OC)c1 | 21µM* | -11 | -17 | 0 | 10µM* | 6%
O=C(Cn1ncc2c(=O)oc3ccccc3c21)NCc1cccnc1 | 1.3µM* | -4 | 0 | 4 | 9.2µM* | -3%
COc1ccc(/C=C2\CCCC3C2=NN(C(=O)CSc2ncn[nH]2)C3c2ccc(OC)cc2)cc1 (stereo not given) | 18µM* | -20 | 2 | -85* | 23µM* | 8%
SMILES | DT40 TDP1 CPT | Six1-Eya2 blk | CtBP-E1A blk | IL-1B inflam inh | DT40 TDP1 no CPT | TDP1 inh
CCc1c(C)nc2ncnn2c1N1CCN(S(=O)(=O)c2ccc(OC)cc2)CC1 | 3.7µM* | 14 | -19 | -1 | 5.8µM* | -3%
O=C(Nc1ccc(NC(=O)C2CC2)nc1)c1ccco1 | -6% | -1 | 2 | -30 | -14% | -1%
CCOC(=O)c1ccc(NC(=O)COc2cc(=O)n(CC)c3ccccc23)cc1 | 8% | 1 | 4 | -4 | 10% | 1%
COc1ccc(NC(=O)[C@H](C)NC(N)=O)cc1S(=O)(=O)Nc1cc(C)ccc1Br | 3% | 7 | -1 | -15 | -6% | -13%
COc1ccc(CNC(=O)C2CCN(S(=O)(=O)c3ccc(-c4nn[nH]n4)cc3)CC2)cc1 | -5% | -4 | 2 | -2 | -12% | -5%
CC(=O)N(CC(C)C(=O)O)c1c(I)cc(I)c(N)c1I (stereo not given) | -21% | 0 | -1 | ? | 2% | .
COC1C(O)C(CO)OC1n1c(Br)nc2c(=O)[nH]c(N)nc21 (stereo not given) | -12% | . | . | . | 1% | 7%[56.1 µM]
O=C(COc1coc(CN2CCc3ccccc32)cc1=O)N1CCCCC1 | 8% | 4 | -8 | 11 | 1% | 3%
CCCCCc1c(C)nc(Nc2ccccc2)[nH]c1=O | 21µM* | -12 | -1 | -4 | 18µM* | -8%
Nc1c(C(=O)NCC2CCCO2)c2nc3ccccc3nc2n1-c1ccccc1 (stereo not given) | 16µM* | 14 | 17 | 0 | 16µM* | 0%
COc1cccc2c(C)cc(N3CCCCCC3)nc12 | -15% | 17 | . | 1 | ? | 0%
Cc1nc(Sc2ccccc2)c(C#N)cc1-c1ccccc1 | -28% | 24 | 12 | -5 | -12% | .
O=C(O)C1CCC(CN(Cc2cccc(Br)c2)C(=S)Nc2ccccc2F)CC1 (stereo not given) | -25% | 7 | 0 | -1 | -12% | -5%

Assay outcomes: PubChem BioAssay, National Center for Advancing Translational Sciences (NCATS)
